This is an account of results in PubChem BioAssay (NCI).

Compounds without any hit were thinned out: in the full panel of roughly 83,000, 20% have a hit.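 Compound tested at a single concentration for 48 hours in 96-well plates; a percent growth value below 10 was scored as active.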 Unmarked numbers belong to inactive results. Calls of active or inactive are those of the source.

Test systems include OVCAR-8 ovarian; OVCAR-5 ovarian; OVCAR-4 ovarian; SK-OV-3 ovarian; IGROV1 ovarian; OVCAR-3 ovarian; HS 578T breast; NCI/ADR-RES ovarian; T-47D breast; BT-549 breast; MDA-MB-435 melanoma; SW-620 colon; MCF7 breast; HCT-116 colon; HCC-2998 colon; KM12 colon.
Common to all, as to assay: NCI-60 one-dose screen, 48 h (100 = growth as untreated, 0 = no growth, -100 = all killed)
Holding throughout (settings): 10 µM

For `COc1cc(-c2cc(/C=C/C(=O)c3ccc4c(c3)OCO4)[nH]n2)cc(OC)c1OC`, the growth with OVCAR-8 ovarian is 76.6%; in the assay on OVCAR-5 ovarian, 83.3%; in the assay with OVCAR-4 ovarian, 76.6%; with SK-OV-3 ovarian, 99.2%; in the assay with IGROV1 ovarian, 98.5%; in the assay on OVCAR-3 ovarian, 77.7%. Moreover, the growth was 86.6% with HS 578T breast; 78.5% with NCI/ADR-RES ovarian; 40% in the assay on T-47D breast; 60.9% with BT-549 breast; 31.2% in the assay with MDA-MB-435 melanoma; 47.4% with SW-620 colon. Also, the growth was 17.3% in the assay with MCF7 breast, 31.4% with HCT-116 colon, 103% in the assay on HCC-2998 colon and 18% with KM12 colon.

Consider `O=C(O)CN1C(=O)c2cccc3cccc(c23)C1=O`, for which the growth with OVCAR-8 ovarian was 98.8%; in the assay with OVCAR-5 ovarian it was 105%; in the assay with OVCAR-4 ovarian it was 100%; in the assay on SK-OV-3 ovarian it was 94%; in the assay with IGROV1 ovarian, 111%; in the assay on OVCAR-3 ovarian it was 118%. The growth with HS 578T breast was 108%; with NCI/ADR-RES ovarian, 102%; in the assay with T-47D breast, 90.1%; with BT-549 breast, 104%; with MDA-MB-435 melanoma, 104%; with SW-620 colon, 106%. In addition, the growth with MCF7 breast was 87.4%; in the assay with HCT-116 colon it was 102%; with HCC-2998 colon, 103%; in the assay with KM12 colon it was 107%.

On to `CCOC(=O)C(NC(=O)C(Cl)Cl)C(O)c1ccccc1` (configuration not stated), for which the growth in the assay on OVCAR-8 ovarian was 102%; in the assay on OVCAR-5 ovarian, 102%; with OVCAR-4 ovarian, 110%; in the assay on SK-OV-3 ovarian, 116%; with IGROV1 ovarian, 77.7%; in the assay with OVCAR-3 ovarian it was 109%. For the same molecule, the growth was 120% in the assay on HS 578T breast; 108% with NCI/ADR-RES ovarian; 107% in the assay on T-47D breast; 112% in the assay on BT-549 breast; 94.9% in the assay with MDA-MB-435 melanoma; 100% with SW-620 colon. The growth with MCF7 breast was 94.8%; in the assay with HCT-116 colon, 85.3%; in the assay on HCC-2998 colon, 110%; with KM12 colon, 110%.

As for `COc1ccc(S(=O)(=O)Nc2c(/C=C\c3cc(OC)c(OC)c(OC)c3)ccc(OC)c2O)cc1`, the growth is -0.813% (active) in the assay on OVCAR-8 ovarian; 29.5% in the assay with OVCAR-5 ovarian; 53% in the assay with OVCAR-4 ovarian; 18.5% in the assay on SK-OV-3 ovarian; 33.2% with IGROV1 ovarian; -8.9% (active) in the assay with OVCAR-3 ovarian. Also, the growth with HS 578T breast was -8.12% (active); in the assay with NCI/ADR-RES ovarian, -2.42% (active); with T-47D breast, 82.2%; with BT-549 breast it was 40.6%; in the assay with MDA-MB-435 melanoma, -39.4% (active); with SW-620 colon, 23.4%. The growth is 10.9% with MCF7 breast, -6.66% (active) in the assay on HCT-116 colon, 13.3% in the assay on HCC-2998 colon and -4.97% (active) with KM12 colon.

Consider `Nc1c(C(=O)Nc2ccccc2)sc2nc3c(cc12)CCCC3`, for which the growth in the assay on OVCAR-8 ovarian is 33.6%; in the assay with OVCAR-5 ovarian, 62%; with OVCAR-4 ovarian, 49.9%; in the assay on SK-OV-3 ovarian it was 24.7%; with IGROV1 ovarian, 30.5%; with OVCAR-3 ovarian, -13.7% (active). Further, the growth with HS 578T breast was 36.8%; with NCI/ADR-RES ovarian, 20.4%; with T-47D breast, 47.3%; in the assay with BT-549 breast it was 66.6%; with MDA-MB-435 melanoma it was -30.6% (active); with SW-620 colon it was 34.4%. For the same molecule, the growth in the assay with MCF7 breast was 15.6%; in the assay with HCT-116 colon, 25.5%; with HCC-2998 colon, 24.5%; in the assay with KM12 colon it was 31.1%.

With `O=C(N/N=C/c1cc2ccccc2c2ccccc12)c1cc(O)c(O)c(O)c1`, the growth in the assay with OVCAR-8 ovarian is 48.5%; in the assay on OVCAR-5 ovarian, 90.4%; with OVCAR-4 ovarian it was 26.4%; in the assay with SK-OV-3 ovarian, 78.8%; in the assay on IGROV1 ovarian, 58.7%; in the assay with OVCAR-3 ovarian it was 58%. Also, the growth is 75.4% in the assay with HS 578T breast; 81.4% in the assay on NCI/ADR-RES ovarian; 2.62% (active) in the assay with T-47D breast; 49.4% with BT-549 breast; 35.3% with MDA-MB-435 melanoma; 25.4% in the assay on SW-620 colon. For the same molecule, the growth is 67.6% in the assay on MCF7 breast, 26% in the assay with HCT-116 colon, 94.5% in the assay with HCC-2998 colon and 83.2% in the assay on KM12 colon.

As for `CC1CC(=O)OC(C)C1` (configuration not stated), the growth in the assay with OVCAR-8 ovarian was 104%; in the assay on OVCAR-5 ovarian, 105%; in the assay with OVCAR-4 ovarian, 97.6%; in the assay on SK-OV-3 ovarian it was 101%; with IGROV1 ovarian, 107%; in the assay with OVCAR-3 ovarian it was 116%. The growth in the assay on HS 578T breast is 112%; in the assay with NCI/ADR-RES ovarian, 112%; in the assay on T-47D breast, 107%; in the assay on BT-549 breast, 114%; with MDA-MB-435 melanoma, 96.7%; in the assay with SW-620 colon, 107%. Further, the growth is 91.1% in the assay on MCF7 breast, 104% in the assay on HCT-116 colon, 92.5% with HCC-2998 colon and 110% in the assay with KM12 colon.

Turning to `O=[N+]([O-])c1ccc(N/N=C/c2cccc3ccccc23)nc1`, the growth is 104% with OVCAR-8 ovarian; 96.7% in the assay with OVCAR-5 ovarian; 90.4% in the assay with OVCAR-4 ovarian; 105% in the assay with SK-OV-3 ovarian; 89.8% in the assay with IGROV1 ovarian; 122% in the assay with OVCAR-3 ovarian. The growth was 108% with HS 578T breast; 107% in the assay with NCI/ADR-RES ovarian; 75.4% in the assay on T-47D breast; 106% in the assay on BT-549 breast; 118% in the assay on MDA-MB-435 melanoma; 117% with SW-620 colon. Moreover, the growth in the assay on MCF7 breast is 75.6%; in the assay with HCT-116 colon it was 95.8%; in the assay on HCC-2998 colon, 101%; with KM12 colon, 99.1%.

As for `CCOC(=O)C(CSC(c1ccccc1)(c1ccccc1)c1ccccc1)NC(=O)C(CSC(c1ccccc1)(c1ccccc1)c1ccccc1)NC(c1ccccc1)(c1ccccc1)c1ccccc1` (configuration not stated), the growth is 95.6% in the assay with OVCAR-8 ovarian; 106% with OVCAR-5 ovarian; 105% with OVCAR-4 ovarian; 109% in the assay on SK-OV-3 ovarian; 115% in the assay with IGROV1 ovarian; 119% in the assay with OVCAR-3 ovarian. For the same molecule, the growth was 99.5% in the assay on HS 578T breast; 109% in the assay with NCI/ADR-RES ovarian; 108% in the assay on T-47D breast; 109% in the assay with BT-549 breast; 86.1% in the assay on MDA-MB-435 melanoma; 104% in the assay with SW-620 colon. Also, the growth with MCF7 breast is 95%; in the assay with HCT-116 colon it was 108%; in the assay with HCC-2998 colon it was 113%; with KM12 colon, 111%.

As for `Nc1ccccc1NC(=O)CCCCC(=O)Nc1ccc2c(c1)/C(=C/c1ccc[nH]1)C(=O)N2`, the growth in the assay on OVCAR-8 ovarian was 78.5%; in the assay on OVCAR-5 ovarian it was 96.5%; in the assay with OVCAR-4 ovarian, 52.1%; in the assay on SK-OV-3 ovarian it was 72.5%; with IGROV1 ovarian, 59.8%; in the assay with OVCAR-3 ovarian, 65.8%. The growth in the assay on HS 578T breast was 52.3%; in the assay on NCI/ADR-RES ovarian, 107%; in the assay with T-47D breast, 59.6%; in the assay with BT-549 breast, 33.9%; in the assay with MDA-MB-435 melanoma, 68.8%; with SW-620 colon, 91.3%. In addition, the growth is 35% in the assay on MCF7 breast, 82.7% in the assay with HCT-116 colon, 87.5% in the assay with HCC-2998 colon and 15.9% in the assay with KM12 colon.

Regarding `CN(CCc1ccccn1)c1ccccc1`, the growth in the assay on OVCAR-8 ovarian was 102%; in the assay on OVCAR-5 ovarian it was 94%; with OVCAR-4 ovarian, 98.5%; with SK-OV-3 ovarian it was 112%; in the assay with IGROV1 ovarian, 103%; in the assay on OVCAR-3 ovarian it was 131%. Moreover, the growth in the assay on HS 578T breast was 107%; in the assay on NCI/ADR-RES ovarian, 105%; in the assay with T-47D breast, 97.4%; with BT-549 breast, 104%; in the assay on MDA-MB-435 melanoma, 120%; in the assay on SW-620 colon it was 111%. Also, the growth was 95.9% in the assay on MCF7 breast, 101% in the assay with HCT-116 colon, 103% in the assay with HCC-2998 colon and 104% in the assay on KM12 colon.

With `COc1cc(NC(=O)CSc2nc3ccccc3c(=O)n2CCc2ccccc2)cc(OC)c1OC`, the growth in the assay with OVCAR-8 ovarian is 30%; in the assay with OVCAR-5 ovarian, 65.9%; in the assay on OVCAR-4 ovarian, 53.8%; with SK-OV-3 ovarian, -37.5% (active); with IGROV1 ovarian, 8.76% (active); in the assay with OVCAR-3 ovarian, -30.6% (active). The growth is 36.6% in the assay with HS 578T breast; 36.5% in the assay with NCI/ADR-RES ovarian; -1.62% (active) with T-47D breast; -4.65% (active) in the assay on BT-549 breast; 32.1% in the assay with MDA-MB-435 melanoma; 48.6% in the assay on SW-620 colon. Also, the growth is 51% with MCF7 breast, -0.608% (active) in the assay on HCT-116 colon, 35% in the assay on HCC-2998 colon and 7.82% (active) in the assay on KM12 colon.
